Test results taken from the supplement of paper PMC6555819.

Experiments:
Assay in all cases: PBM binding z-score (relative to random genomic background probes); higher = stronger binding; sequences stand for … in GC…GCGATTGACAGCGTAGAATGAAGG
[1] = test system: FXR:RXRa (NR concentration 270 nM, RXRa partner concentration 90 nM)
In short: (§1)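 Antibodies against each partner of ligand-free nuclear receptor dimers (one per run) detected binding on custom Agilent 4×180K protein-binding microarrays after 1 h incubation. The double-stranded probes had 34-nt variable regions carrying direct-repeat seeds, single-nucleotide variants, half-site ablations and random human genomic background sequences. Binding z-scores, from regression-normalized fluorescence, use the random background probes as reference.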

[2] = test system: LXRa:RXRa (NR concentration 270 nM, RXRa partner concentration 90 nM)
In short: as §1

[3] = test system: LXRa homodimer (NR concentration 270 nM)
In short: as §1

[4] = test system: LXRb:RXRa (NR concentration 270 nM, RXRa partner concentration 90 nM)
In short: as §1

[5] = test system: LXRb homodimer (NR concentration 270 nM)
In short: as §1

[6] = test system: PPARa:RXRa (NR concentration 270 nM, RXRa partner concentration 90 nM)
In short: as §1

[7] = test system: PPARg:RXRa (NR concentration 180 nM, RXRa partner concentration 90 nM)
In short: as §1

[8] = test system: PPARg:RXRa 270nM:90nM, anti-RXR (NR concentration 270 nM, RXRa partner concentration 90 nM)
In short: as §1

[9] = test system: PPARg:RXRa 30nM:10nM, anti-RXR (NR concentration 30 nM, RXRa partner concentration 10 nM)
In short: as §1

[10] = test system: PPARg:RXRa 90nM:30nM, anti-RXR (NR concentration 90 nM, RXRa partner concentration 30 nM)
In short: as §1

Sequence | PBM binding z-score [1] | PBM binding z-score [2] | PBM binding z-score [3] | PBM binding z-score [4] | PBM binding z-score [5] | PBM binding z-score [6] | PBM binding z-score [7] | PBM binding z-score [8] | PBM binding z-score [9] | PBM binding z-score [10]
TAGCCTAGGTCATGGGCCATTATACCACGCGAAC | 4.64 | 3.37 | 0.43 | 2.95 | 0.468 | 4.24 | 4.34 | 4.26 | 1.44 | 2.97
CCAGGCAGGTGAGAAGGTAACTCAGCCTCGATTA | -0.311 | -0.32 | -0.49 | -0.277 | -0.875 | 0.473 | 0.238 | 0.813 | -0.448 | 0.0901
ACAGACAGGTGAGAGAAGGTAACTCAGCTGGACG | 0.34 | -0.0792 | -0.413 | -0.366 | -0.81 | 0.165 | 0.832 | -0.247 | 0.0838 | 0.154
CTTGAAAGGTCGGTTGAGGTGAGTATACGGATAA | 3.64 | 2.28 | -0.0492 | 2.52 | -0.354 | 3.43 | 0.512 | 1.27 | 0.216 | 0.942
CAAACTAGGTCGAGAGGTCAAAGTCCGCTTCCCG | 5.34 | 5.53 | 4.87 | 4.61 | 1.17 | 5.6 | 6.98 | 6.37 | 4.44 | 6.54
ATCGAAAGTTCGAGGTGAGTATAGAGAAAGGGAA | 0.831 | 1 | -0.204 | 0.703 | -0.225 | 1.76 | 0.648 | 0.797 | 0.3 | 0.478
GTACAAAGGTGAATAGGTCGTTGATGAGTAGGCG | 2.27 | 2.19 | 0.326 | 1.78 | -0.0357 | 4.09 | 4.55 | 4.78 | 2.17 | 4.03
TAGCCTAGGTCATTCAGCGGCCAGTATAGAAAGC | 5.03 | 3.68 | 1.04 | 2.68 | 0.455 | 3.72 | 2.09 | 2.21 | 0.564 | 1.12
CCGACTGGGGCATAAGGTTACCACAAGCCAGCCC | 0.502 | 1.28 | -0.388 | 0.812 | -0.551 | 2.07 | 2.44 | 3.27 | 0.735 | 2.92
ATCTCTAGGTAAAGATCAGTGAAAGATCGATAGA | 0.248 | 0.153 | 0.0101 | 0.0437 | 0.463 | 0.624 | 1.04 | 1.14 | 0.487 | 0.992
ATCTCTAGGTAAAGATAGTTCCGTGAATGCAAAT | 0.0722 | -0.0482 | 0.14 | -0.171 | 0.352 | 0.22 | 0.326 | 0.273 | 0.172 | 0.366
GCTAGCAGGCCCTTTGGGTCACTCAATGACGGGC | -0.0163 | -0.0683 | -0.519 | -0.325 | -1.53 | 0.647 | 0.157 | 0.373 | -0.568 | 0.116
AGAACGGGGGCACGCTGAGTTGATAGCAGAGTAG | 2.62 | 2.67 | 0.116 | 4.87 | 6.59 | 4.42 | 4.48 | 4.86 | 2.39 | 4.05
ATATGTAGGTTAGCTGGGGTCACTCAGACTAGGC | 4.47 | 5.35 | 1.4 | 4.08 | 1.05 | 5.03 | 5.15 | 5.18 | 2.81 | 4.46
ATCGAAAGGTCGTGAGGTGAGTAAACAGAAAGGC | 5.42 | 3.82 | 0.314 | 3.14 | 0.648 | 5.03 | 3.9 | 4.4 | 1.22 | 2.97
TCGAGTAGGTTAGGGGCAATCAGAATGGCGTCGA | 0.369 | 0.37 | -0.18 | 0.715 | -0.231 | 1.41 | 1.53 | 2.73 | 1.47 | 2.42
GCGACTGGGGCATCGGCAGGTTACCATAACTTAA | 0.0165 | -0.138 | -0.214 | 0.589 | -0.797 | 1.06 | 0.979 | 1.1 | -0.324 | 0.563
AATACAGGGGCACTAGGCCAGAGTAGGTACGAAT | -0.0916 | 0.117 | -0.197 | 0.693 | -0.000441 | 1.5 | 2.84 | 2.51 | 0.512 | 1.26
TCTTGTAGGTCAACAGGAGGTTAAGAAAGATCGA | 5.53 | 4.75 | 1.77 | 3.93 | 1.27 | 5.74 | 7.68 | 6.79 | 5.3 | 6.38
CGAACGAGCGCATGAGTTGATAGCAAATGCCGAT | -0.525 | -0.575 | -0.486 | -0.865 | -1.12 | -1.7 | 0.405 | -0.647 | -0.312 | -0.44
ACCGAAAGGTCGACGAGGTGAGTATACACCGTTT | 4.37 | 3.09 | 0.178 | 2.83 | -0.0188 | 4.42 | 2.71 | 3.21 | 0.781 | 2.02
AGAACGAGGGCAATGTGTTGATAGCACGGGTGGC | 0.748 | 0.456 | -0.316 | 0.0585 | -0.324 | 1.47 | 1.55 | 1.19 | 0.0423 | 0.712
ACAGACAGGTAATGAAGGTAACTCAGGCTATCAT | 0.224 | 0.251 | 0.0515 | 0.0112 | 0.161 | 0.173 | 0.58 | -0.0336 | -0.0735 | -0.327
CCGACTGGCGCATAAGGTTACCATAAGCCAGCCC | 0.387 | 1.91 | -0.184 | 0.848 | -0.921 | 0.659 | 0.557 | 0.0532 | -0.553 | -0.235

Sequence | PBM binding z-score [1] | PBM binding z-score [2] | PBM binding z-score [3] | PBM binding z-score [4] | PBM binding z-score [5] | PBM binding z-score [6] | PBM binding z-score [7] | PBM binding z-score [8] | PBM binding z-score [9] | PBM binding z-score [10]
ATCTCTAGGTAACAAGTTCATTGAAAGAGAGGAC | 1.22 | 1.89 | 1.5 | 1.8 | 1.27 | 2.75 | 2.82 | 3.03 | 1.55 | 2.63
TGTCAAAGTTCAAAGGTAACGCAAGTATCCACAC | 7.39 | 6.39 | 4.52 | 4.83 | 1.75 | 6.18 | 9.31 | 8.11 | 5.51 | 7.89
CAGCCTAGGTCAGGGCCAGTGTAGGAGGAACGTT | 1.51 | 1.17 | -0.646 | 0.424 | -1.41 | 2.1 | 0.721 | 0.845 | -0.701 | -0.0334
ATCGAAAGGTCGAGGTGACTATAGAGAAAGGGAA | 4.61 | 3.47 | 0.0804 | 2.68 | 0.167 | 4.72 | 3.8 | 3.74 | 1.66 | 3.09
CGAACTAGGTCAGAACAGGATAGTGAAGGATGAT | 1.16 | 0.877 | -0.252 | 0.463 | -0.465 | 3.33 | 5.21 | 4.24 | 1.75 | 3.34
TAGCCTATGTCATTCAGGGGCCAGTATAGAAAGC | -0.275 | -0.326 | -0.461 | -0.0773 | 0.117 | -0.00609 | 0.175 | -0.205 | -0.271 | -0.159
TCTATTAGTTGAAGGGCAATCGACGAGTCCGTTT | 0.797 | 0.889 | 0.341 | 0.908 | 0.176 | 0.795 | 0.0366 | 1.98 | 3.75 | 2.67
CCGACTGGGGCAAAGTTTACCATACTCAGTACGA | -0.248 | 0.0946 | -0.139 | 0.553 | -0.586 | 3.67 | 8.3 | 7.72 | 6.38 | 8.55
GGAACGAGGGCAAGTAGATAGCAGAGTTTGATGG | 0.456 | 0.278 | -0.397 | -0.016 | -0.00645 | 1.36 | 1.21 | 0.904 | 0.0838 | 0.493
ATCTCTAGGAAAGACTCAGTTCAGTGAAGAACGC | 0.193 | 0.324 | 0.437 | 0.164 | 0.531 | -0.385 | -0.00135 | -0.209 | -0.24 | -0.119
AGAATGAGGTTATACGTAGATCAGGGCAGAAAGT | 2.33 | 1.89 | 0.241 | 1.77 | -0.0553 | 3.17 | 1.83 | 2.15 | 0.79 | 1.41
CGTCCAAGGCCAATGCTAGGTCAGTGAAAGCATT | 0.0419 | -0.0335 | 0.187 | -0.036 | -0.831 | 0.242 | -0.45 | -0.432 | -1.33 | -0.866
AGAACGAGAGCAATGAGTTGATAGCACGGGTGGC | -0.715 | -0.7 | -0.726 | -0.759 | -0.725 | -0.447 | 0.796 | -0.0173 | -0.196 | 0.0595
TCTGCTAGGTCAACGATGGTCAGCTCATCTGCTA | 3.56 | 2.79 | 0.0556 | 1.81 | 0.088 | 3.34 | 2.4 | 2.89 | 1.65 | 2.19
ATCTCTAGGTAGCCAAGTTCAGTGAATGCCGAAC | -0.0679 | -0.0761 | 0.135 | 0.15 | 0.335 | 0.168 | -0.118 | -0.148 | -0.248 | -0.291
CGTCCAAGGGCAAGGTCAGTGAAAGAGACTCGAA | 1.95 | 1.58 | -0.119 | 1.22 | -0.836 | 2.75 | 0.977 | 1.31 | -0.324 | 0.436
TGAATGAGGTTAAAGATCAGCGAACGTGGCGTCG | 2.99 | 2.46 | -0.568 | 1.62 | 0.0932 | 4.55 | 5.87 | 6.26 | 5.47 | 6.67
CAGCCTAGGGCAGGGCCAGTATAGGAGGAACGTT | -0.713 | -0.785 | -0.921 | -1.11 | -1.4 | -0.747 | -0.037 | -0.861 | -0.884 | -1.24
ATATGTAAGTTAAGGGTCATTCAGGTTGGTTCGC | 4.42 | 4.64 | 3.27 | 4.11 | 1.56 | 5.03 | 6.82 | 7.16 | 6.71 | 7.81
TCCCGGAGGACACGAAGGTCAGAGCTTTCCAGAG | 1.21 | 1.09 | 0.214 | 0.838 | -1.26 | 1.81 | 0.359 | 1.33 | 1.5 | 1.41
CCCGACAGGTGAAAGGTAACTCAGTCTGGTACGC | 0.639 | 0.898 | -0.133 | 0.876 | -0.143 | 3.39 | 5.1 | 5.75 | 3.73 | 5.61
ATCTCTAGGTAAAAGTTAAGTGAATCCCGAGGAT | 0.172 | 0.0131 | -0.136 | -0.0735 | 0.69 | 1.58 | 3.42 | 4.91 | 2.79 | 4.71
TCTTGCAGATCAACAGGAGGTTAAGAAAGATCGA | -0.0407 | 0.769 | 0.0202 | 0.679 | -0.645 | 1.11 | -0.141 | 0.718 | 1.89 | 1.63
TGAATGAGGTTAAAGATGAGGGAACGTGGCGTCG | 2.79 | 2.16 | 0.0267 | 1.29 | 0.831 | 3.65 | 3.77 | 4.65 | 2.44 | 4.35
